Test results published in PubChem BioAssay (NCI).
Where “and” joins values, the source holds several entries; their conditions need not be identical. Identical values can stand only once. Compounds without any hit were thinned out: in the full panel of roughly 83,000, 20% have a hit.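 Activity criterion: percent growth below 10, measured after cells in 96-well plates were exposed to a single compound concentration for 48 hours.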 Calls of active or inactive are those of the source.

Test system: MDA-MB-468 breast
Assay: NCI-60 one-dose screen, 48 h (100 = growth as untreated, 0 = no growth, -100 = all killed)
Conditions: 10 µM unless noted

Compound	growth
CC[C@]1(O)CC2CN(CCc3c([nH]c4ccccc34)C(C(=O)OC)(c3cc4c(cc3OC)N(C=O)[C@H]3[C@@](O)(C(=O)OC)[C@H](OC(C)=O)[C@]5(CC)[C@@H]6C[C@@H]6CN6CC[C@]43[C@@H]65)C2)C1 (stereo not given in full)	22.9% (inactive)
NC(=NC1C2CC3CC(C2)CC1C3)Nc1ccc(I)cc1 (stereo not given)	-3.88% (active)
CCc1c2c(nc3ccc(OCc4ccc(B5OC(C)(C)C(C)(C)O5)cc4)cc13)-c1cc3c(c(=O)n1C2)COC(=O)[C@]3(O)CC	-42% (active)
Cc1ccc2c(n1)C(=O)C(Oc1ccc(Br)cc1)=CC2=O	91.3% (inactive)
CC[C@]12C=CCN3CC[C@@]4(c5ccc(OC)cc5N(C)[C@H]4[C@@](O)(C(=O)OC)[C@@H]1OC(=O)CCC[P+](c1ccccc1)(c1ccccc1)c1ccccc1)[C@@H]32	-75.6% (active)
CN(C)CCCn1c2c(c3cc(-c4cccc(S(N)(=O)=O)c4)ccc3c1=O)C(=O)c1ccccc1-2	88.5% (inactive)
C=CC(=O)OC1CCC(C(C)(C)CC)CC1 (stereo not given)	108% (inactive)
N#Cc1nn(-c2cc(=O)[nH]c3ccc(Cl)cc23)c(N)c1C#N	110% (inactive)
O=[N+]([O-])c1cc2c(cc1Br)C1C(C3C2C(Cl)(Cl)C(Cl)=C(Cl)C3(Cl)Cl)C(Cl)(Cl)C(Cl)=C(Cl)C1(Cl)Cl (stereo not given)	95.7% (inactive)
O=C1OC(N(Cc2ccc(Cl)cc2)c2ccccc2)c2ccccc21 (stereo not given)	104% (inactive)
O=C(NN=C1CCCCC1)C(=O)NN=C1CCCCC1	113% (inactive)
O=[N+]([O-])c1cnc(Sc2ccncn2)s1	-63.7% (active)
CO[C@H]1C[C@@H]2CC[C@@H](C)[C@@](O)(O2)C(=O)C(=O)N2CCCC[C@H]2C(=O)O[C@H]([C@H](C)C[C@@H]2CC[C@@H](OCCO)[C@H](OC)C2)CC(=O)[C@H](C)/C=C(\C)[C@@H](O)[C@H](OC)C(=O)[C@H](C)C[C@H](C)\C=C/C=C/C=C/1C	26.9% (inactive)
N#Cc1c(NC(=O)c2ccccc2C(F)(F)F)sc2c1CCC(=O)C2	-0.286% (active)
OCCn1cc(-c2nc(-c3c[nH]c4ncccc34)cs2)c2ccccc21	4.37% (active)
O=C(CN1CCOCC1)N1CCOCC1	108% (inactive) and 116% (inactive)
COc1ccc(N2CCC(=O)NC2=S)cc1	100% (inactive)
O=C(Cc1ccccc1)Nc1cccc(N=Cc2ccccc2O)c1	104% (inactive)
CC[C@H](Nc1ncnc2nc[nH]c12)c1nc2cccc(NCc3ccc(C(=O)NO)o3)c2c(=O)n1-c1ccccc1	84.7% (inactive)
O=C1Nc2ccc(Cl)cc2/C1=C\c1c(-c2ccc(F)cc2)nc2ccccn12	-13.6% (active)

Compound	growth
C=CCSc1nnc(COc2ccc3c(C)c(Cc4ccccc4)c(=O)oc3c2C)o1	113% (inactive)
CSc1ncc(C)c(Nc2ccc(Cl)cc2)n1	129% (inactive)
Cc1ccc(CCCC(=O)O)c(C)c1	91.7% (inactive)
O=C1NC(=O)c2ncccc21	93.8% (inactive)
C/C(=N\NC(N)=S)c1nnn(-c2ccc([N+](=O)[O-])cc2)c1C	89.3% (inactive)
CC1(C)OC2C(CO)OC(n3ccc(=O)[nH]c3=O)C2O1 (stereo not given)	127% (inactive)
COc1ccc(C/C(C)=C(\c2ccc(OCCN3CCCCCC3)cc2)c2ccc(OC(=O)C3CCCCC3)cc2)cc1	45% (inactive)
C=CC(C)(O)CC/C=C(\CO)C(=O)OC1C(C)OC(O[C@](C)(C=C)CC/C=C(\CO)C(=O)O[C@H]2C[C@@]3(C(=O)OC4OC(CO)C(O)C(O)C4OC4OC(C)C(OC5OC(CO)C(O)C5O)C(OC5OC(CO)C(O)C(O)C5O)C4O)C(CC2(C)C)C2=CCC4[C@@]5(C)CC[C@H](OC6OC(COC7OC(C)C(O)C(O)C7OC7OCC(O)C(O)C7O)C(O)C(O)C6NC(C)=O)C(C)(C)C5CC[C@@]4(C)[C@]2(C)C[C@H]3O)C(O)C1O (stereo not given in full)	19.9% (inactive)
CSCCC(C(=O)O)N1C(=O)/C(=C/c2ccc(O)c(O)c2)SC1=S (stereo not given)	100% (inactive)
C=CCn1c(SCC(=O)Nc2ccc(C(=O)/C=C/c3ccc(OC)cc3)cc2)nnc1-c1ccc(OC)c(OC)c1	75% (inactive)
COc1ccc(/C=C/C(=O)c2ccc(NC(=O)CSc3nnc(-c4ccc(OC)c(OC)c4)n3-c3ccccc3)cc2)cc1	60.2% (inactive)
CC1(n2nnnc2N2CCCN(c3ncccc3N)CC2)CCC1	93% (inactive)
NC1CCC(Nc2nc(NCc3ccc(-c4ccccc4O)nc3)c3ncn(C4CCCC4)c3n2)CC1 (stereo not given)	-73.7% (active)
CS(=O)(=O)Nc1ccc(OCc2nnc(-c3ccc(Cl)cc3)o2)c(F)c1	86.8% (inactive)
CC1=NC2=NC(=O)/C(=C3/N=C(C)C=C(c4ccccc4)N3N)NN2C(c2ccccc2)=C1	109% (inactive)
CCOC(=O)c1sc(NC(=O)c2cc(OC)c(OC)c(OC)c2)nc1C	92.2% (inactive)
COc1cc(OC)c(/C=C/c2c3ccccc3cc[n+]2C)c(OC)c1	-26.5% (active)
C=CCSSC1N=CNc2nc[nH]c21 (stereo not given)	5.55% (active)
CC(C)/C(=N/O)c1ccccc1	105% (inactive)
CS(=O)(=O)c1nccc(-c2c(-c3ccc(OCCc4ccccc4)cc3)nc3sccn23)n1	-81.5% (active)
